HCMV antiviral = inhibitors of human cytomegalovirus; HFF cells, HCMV-luciferase reporter, 72 h; stronger effect = lower value; activity change, negative = inhibition, % at 57.5 µM; actives 4.5% (n = 410,000); in the data active = activity change below about -60%; inconclusive = no clear call, values can overlap the other calls; inactive = above about -39%
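Inhibition of viral replication was scored as loss of reporter luminescence in HFFs infected with HCMV-luciferase (MOI 1 PFU/cell) for 72 h; compounds tested at 2 doses, normalized to buffer and Salinomycin controls.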
VACV mCherry inh = vaccinia inhibition (mCherry reporter); Vaccinia virus mCherry reporter infection, fluorescence; Potency, µM (doses to about 36.5 µM), without a hit: top-dose activity change, negative = inhibition, actives largely listed as inhibitors; actives 0.63% (n = 310,000); AID 720579; calls by dose curve; tested in A549 cells; note: potency is the fitted concentration of half-maximal effect; nearly all actives have a fitted effect of over 35% in size
VACV Venus inh = vaccinia inhibition (Venus reporter); Vaccinia virus Venus reporter expression, fluorescence; Potency, µM (series often up to 36.5 µM), inactives show top-dose activity change, negative = inhibition, actives largely listed as inhibitors; actives 0.46% (n = 330,000); AID 720580; calls by dose curve; tested in A549 cells; note: potency is the fitted concentration of half-maximal effect; nearly all actives have a fitted effect of over 30% in size
FMDV antiviral = blocks foot and mouth disease virus; FMDV antiviral cell-based qHTS; Potency, µM (highest dose often 57.9 µM), inactives show at the highest dose activity change, negative = inhibition, actives largely listed as inhibitors; actives 1.2% (n = 410,000); AID 1159524; calls by dose curve; tested in HEK293T cells; note: read-out not given here; potency is the fitted concentration of half-maximal effect; nearly all actives have a fitted effect of over 45% in size
Lassa entry inh = Lassa virus entry inhibition; Lassa virus pseudotype entry inhibition, cell reporter; Potency, µM (doses to about 37.9 µM), for inactives: at the top dose activity change, negative = inhibition, hits mostly inhibitors; actives 1.2% (n = 300,000); AID 540256; calls by dose curve; tested in HEK293 cells; note: potency is the fitted concentration of half-maximal effect; nearly all actives have a fitted effect of over 50% in size
Marburg entry inh = inhibitors of Marburg virus binding or cell entry. Marburg virus pseudotyped entry inhibition, cell reporter. Potency, µM (top dose mostly 37.8 µM), without a hit: top-dose activity change, negative = inhibition, most hits filed as inhibitors. actives 1.8% (n = 300,000). AID 540276; calls by dose curve; tested in HEK293 cells; note: potency is the fitted concentration of half-maximal effect
An asterisk follows results filed as active; ! = not active in a repeat; [ ] = another dose, or the depositor's remark. An excerpt weighted towards active compounds, which were near 6.5% of everything screened. % is set by controls: 0 for no effect and ±100 for the full control effect.

How did COc1cc(-c2noc(-c3ccc(NC4CCCC4)c([N+](=O)[O-])c3)n2)cc(OC)c1OC do in these assays?
HCMV antiviral: 5.6; VACV mCherry inh: -10.6%; VACV Venus inh: 2.7%; FMDV antiviral: -29.6%; Lassa entry inh: 25.3%[46.1 µM]; Marburg entry inh: -1.9%[46.1 µM]

What do the screens show for `COc1ccc(/C=N/Nc2nc(-c3cccc(S(=O)(=O)N4CCCC4)c3)cs2)c(OC)c1`?
HCMV antiviral: -65.0*; VACV mCherry inh: inconclusive; VACV Venus inh: inconclusive; FMDV antiviral: inconclusive; Lassa entry inh: inconclusive; Marburg entry inh: inconclusive

What do the screens show for `C[C@@H]1CN([C@@H](C)CO)C(=O)CCCn2cc(nn2)CO[C@H]1CN(C)C(=O)Nc1ccc(C(F)(F)F)cc1`?
HCMV antiviral: 8.8

What do the screens show for `O=C(Nc1cccc(F)c1)C1CCCN(S(=O)(=O)c2cnc[nH]2)C1` (stereo unspecified)?
HCMV antiviral: -61.8*; FMDV antiviral: -20.5%

What do the screens show for `CCOc1ccc(N(C)S(=O)(=O)c2cc(-c3cc(C)no3)ccc2CC)cc1`?
HCMV antiviral: -90.0*; VACV mCherry inh: -15.9%; VACV Venus inh: -13.4%; FMDV antiviral: 17.8µM*; Lassa entry inh: inconclusive; Marburg entry inh: inconclusive

What do the screens show for `Nc1nc2c(ncn2COC(CO)CO)c(=O)[nH]1`?
HCMV antiviral: -80.5*; VACV mCherry inh: 9.4%; VACV Venus inh: -10.1%; FMDV antiviral: -21.0%; Lassa entry inh: -29.2%; Marburg entry inh: inconclusive

What do the screens show for `Cc1ccc(S(=O)(=O)N2C[C@H]3n4c(=O)ccc(=O)n4C[C@H](OC(=O)NCC4CCCCC4)[C@@]3(O)C2)cc1`?
HCMV antiviral: -102.2*; VACV mCherry inh: inconclusive; VACV Venus inh: inconclusive; FMDV antiviral: 31.6µM*

Results for CC(NC(=O)C1CCN(S(=O)(=O)c2cccc3cccnc23)CC1)c1ccccc1 (stereo unspecified) ?
HCMV antiviral: 15.1; FMDV antiviral: -4.2%

Results for COc1ccc(/C=N/NC(=O)c2ccc(CSc3nc(C)cc(C)n3)cc2)cc1O ?
HCMV antiviral: -65.7*; VACV mCherry inh: -4.4%; VACV Venus inh: -26.4%; FMDV antiviral: inconclusive; Lassa entry inh: -2.6%; Marburg entry inh: -23.0%

How did CCOC(=O)N1C/C(=C\c2ccccc2)C(=O)/C(=C/c2ccccc2)C1 do in these assays?
HCMV antiviral: -101.3*; VACV mCherry inh: inconclusive; VACV Venus inh: inconclusive; FMDV antiviral: 20µM*

How did CC1CCN2c3ccccc3CC3(C(=O)OC(C)(C)OC3=O)C2C1 (stereo unspecified) do in these assays?
VACV mCherry inh: -13.8%; VACV Venus inh: -6.1%

Results for CN1C(=O)C(C(Nc2ccccc2)c2ccccc2)c2ccccc21 (stereo unspecified) ?
HCMV antiviral: -4.1

What do the screens show for `C=C(C)c1cccc(C(C)(C)NC(=O)Nc2cccnc2)c1`?
HCMV antiviral: -9.4; VACV mCherry inh: inactive; VACV Venus inh: -17.3%; FMDV antiviral: 0.0%; Lassa entry inh: inconclusive; Marburg entry inh: inconclusive

What do the screens show for `COC(=O)C1=C(C)N(Cc2ccccc2)C(=NCC2CC2)NC1c1ccc(Br)cc1` (stereo unspecified)?
Marburg entry inh: -10.3%[14.2 µM]

How did CCOc1cc(N2CCOCC2)c(OCC)cc1NC(=O)Cc1ccccc1OC do in these assays?
HCMV antiviral: -61.0*; VACV Venus inh: -26.8%; FMDV antiviral: -0.6%; Lassa entry inh: -23.3%; Marburg entry inh: 2.9%

Results for NC[C@H]1O[C@H](O[C@H]2[C@H](O)[C@@H](O[C@H]3O[C@H](CO)[C@@H](O)[C@H](N)[C@H]3O)[C@H](N)C[C@@H]2N)[C@H](N)[C@@H](O)[C@@H]1O ?
VACV mCherry inh: -16.0%; VACV Venus inh: -9.1%; FMDV antiviral: -2.0%

How did NC(Cc1ccc(O)cc1)C(=O)NN=Cc1ccc(N(CCCl)CCCl)cc1 (stereo unspecified) do in these assays?
HCMV antiviral: -16.9; VACV mCherry inh: -2.1%; VACV Venus inh: -18.3%; FMDV antiviral: 0.0%; Lassa entry inh: 3.98µM*; Marburg entry inh: 1.26µM*

What do the screens show for `COc1cccc(OC)c1OCCCN1CCC(Cc2ccccc2)CC1`?
HCMV antiviral: -0.9; VACV mCherry inh: -13.5%; VACV Venus inh: -3.8%; FMDV antiviral: 19.2%; Lassa entry inh: inconclusive; Marburg entry inh: 11.2µM*
